Measurements from the supplement of paper PMC10720658.
± gives the standard deviation of the averaged measurements.

Tested on: AEK1 (Tb927.3.2440)
Experiment: percent reduction in TR-FRET probe signal relative to DMSO control; higher = stronger displacement of ATP-site probe (binding)
Conditions: 1 µM; incubation time 1 h

Row | SMILES | percent reduction in TR-FRET probe signal [%]
1 | Cc1nc(Nc2ncc(C(=O)Nc3c(C)cccc3Cl)s2)cc(N2CCN(CCO)CC2)n1 [Dasatinib] | 10.6 ± 19
2 | CC(C)(CCCCCC(O)CCCCCC(C)(C)C(=O)O)C(=O)O | 0.88 ± 3.4
3 | C[C@@H]1COCCN1c1cc(C2(S(C)(=O)=O)CC2)nc(-c2cccc3[nH]ccc23)n1 | 0.253 ± 7.1
4 | CCC(=O)Nc1cccc(Oc2nc(Nc3ccc(N4CCN(C)CC4)cc3OC)ncc2Cl)c1 | -15.7 ± 6.4
5 | CCN(CC)CCCC(C)Nc1ccnc2cc(Cl)ccc12.O=P(O)(O)O.O=P(O)(O)O (stereo not given) [Chloroquine Phosphate] | -15.1 ± 5.7
